{"source": "PubChem BioAssay (Tox21)", "note": "Results filed as inconclusive are left out. Entries that show only a call come without a potency. Active and inactive are the calls of the source. The call rests on the fitted dose curve.", "data": [{"biological_target": "Thyrotropin receptor (Homo sapiens) (UniProt P16473)", "sequence (P16473 whole entry, looked up)": "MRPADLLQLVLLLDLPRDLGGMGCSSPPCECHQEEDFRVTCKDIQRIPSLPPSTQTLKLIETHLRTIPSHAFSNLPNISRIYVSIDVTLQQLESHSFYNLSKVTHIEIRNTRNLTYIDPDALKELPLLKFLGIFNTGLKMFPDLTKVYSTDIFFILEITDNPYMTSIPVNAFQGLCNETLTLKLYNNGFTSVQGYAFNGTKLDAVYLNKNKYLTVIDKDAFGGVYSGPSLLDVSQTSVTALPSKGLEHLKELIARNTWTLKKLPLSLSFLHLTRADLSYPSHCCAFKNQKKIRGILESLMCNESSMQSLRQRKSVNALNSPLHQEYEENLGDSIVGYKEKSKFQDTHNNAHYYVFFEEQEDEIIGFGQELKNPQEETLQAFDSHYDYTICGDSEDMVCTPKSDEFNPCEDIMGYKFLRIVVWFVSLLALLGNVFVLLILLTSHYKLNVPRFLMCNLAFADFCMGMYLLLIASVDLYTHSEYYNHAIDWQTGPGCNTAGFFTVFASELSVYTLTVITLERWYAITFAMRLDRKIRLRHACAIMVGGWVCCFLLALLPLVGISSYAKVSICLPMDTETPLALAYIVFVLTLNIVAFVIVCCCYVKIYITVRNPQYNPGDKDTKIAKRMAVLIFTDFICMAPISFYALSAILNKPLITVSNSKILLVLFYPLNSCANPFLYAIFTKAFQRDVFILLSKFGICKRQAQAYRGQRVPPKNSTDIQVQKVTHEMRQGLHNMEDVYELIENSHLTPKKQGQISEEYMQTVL", "assay": "qHTS assay to identify small molecule agonists of the thyroid stimulating hormone receptor (TSHR) signaling pathway (AID 1224843); further: nearly all actives have a fitted effect of over 45% in size", "settings": "TSHR-HEK293 cells, cAMP HTRF, agonist mode, 30 min; series mostly up to 92.4 µM", "from_the_text": "National Center for Advancing Translational Sciences [NCATS]\nNIH Chemical Genomics Center [NCGC]\nU.S. Environmental Protection Agency [EPA]\nNational Institutes of Environmental Health Sciences [NIEHS]\nNational Toxicology Program [NTP]\nU.S. Food and Drug Administration [FDA]\nTSHR is the receptor for thyrotropin (thyroid stimulating hormone or TSH), a member of the glycoprotein hormone family. TSH is released by the anterior pituitary gland and is the main regulator of thyroid gland growth and development. Upon binding circulating thyrotropin, a G-protein signal cascade activates adenylyl cyclase and […] cAMP concentration is increased. cAMP is a key second messenger involved extensively in cellular signal transduction pathways associated with the majority of G-protein coupled receptors (GPCRs). The activation of these GPCRs by neurotransmitters, lipids, nucleotides, peptides and hormones results in the activation or the inhibition of plasma membrane-bound adenylate cyclase through heterotrimeric G-proteins. A cell-based TSHR assay was used to screen the Tox21 10K library for compounds that can modulate TSHR in agonist mode.\nTox21 Assay Protocol Summary:\nTSHR-Hek293 cells were dispensed at 800 cells/4uL/well in 1536-well white plates using a Multidrop dispenser. […] The plates were incubated at room temperature for 30 min. 2.5 ul/well of cAMP-d2 and 2.5ul/well of anti-cAMP-cryptate was added respectively into the assay plates using a Flying Reagent Dispenser. After 1 hr incubation at room temperature, the fluorescence intensity in the plates was measured using an Envision plate reader. Each test compound was measured at 15 concentrations and in triplicates.", "values": [{"smiles": "CC(=N\\O)/C(C)=N/O", "Potency": "inactive"}, {"smiles": "C(=C\\c1ccccc1)/CN1CCN(C(c2ccccc2)c2ccccc2)CC1", "Potency": "inactive"}, {"smiles": "NC(=O)Nc1ccc(Cl)cc1", "Potency": "inactive"}, {"smiles": "O=C(O)c1snc(Cl)c1Cl", "Potency": "inactive"}, {"smiles": "O=C(O)c1ccc(CO)o1", "Potency": "inactive"}, {"smiles": "COc1cc2ncnc(Nc3ccc(F)c(Cl)c3)c2cc1OCCCN1CCOCC1", "Potency": "inactive"}, {"smiles": "CCC(Cc1ccccc1)(C(=O)c1ccc(N2CCOCC2)cc1)N(C)C", "note": "(stereo not given)", "Potency": "inactive"}, {"smiles": "CC1=CC(O)CC(C)(C)C1", "note": "(stereo not given)", "Potency": "inactive"}, {"smiles": "O=C(O)Cc1ccc(-c2ccccc2)cc1", "Potency": "inactive"}, {"smiles": "Cc1oncc1C(=O)Nc1ccc(C(F)(F)F)cc1", "Potency": "inactive"}, {"smiles": "COc1cc2c(N3CCN(C(=O)Nc4ccc(OC(C)C)cc4)CC3)ncnc2cc1OCCCN1CCCCC1", "Potency": "inactive"}, {"smiles": "CCCCC(CC)CNCC(CC)CCCC", "note": "(stereo not given)", "Potency": "inactive"}, {"smiles": "CCCCN(CCCC)C(=S)SSC(=S)N(CCCC)CCCC", "Potency": "inactive"}, {"smiles": "C[Si](NC1CCCCC1)(NC1CCCCC1)NC1CCCCC1", "Potency": "inactive"}, {"smiles": "Cc1cc(OI)c(C(C)C)cc1-c1cc(C(C)C)c(OI)cc1C", "Potency": "inactive"}, {"smiles": "c1ccc(COCc2ccccc2)cc1", "Potency": "inactive"}, {"smiles": "CCCCC(=O)O[C@]1(C(=O)CO)CC[C@H]2[C@@H]3CCC4=CC(=O)CC[C@]4(C)[C@H]3[C@@H](O)C[C@@]21C", "Potency": "inactive"}, {"smiles": "CCOC(=O)CC(=O)C(=O)OCC", "Potency": "inactive"}, {"smiles": "C=CCNc1nc(NCC=C)nc(N2CCN(C(c3ccc(F)cc3)c3ccc(F)cc3)CC2)n1", "Potency": "inactive"}, {"smiles": "CC(C)(O)c1ccccc1CC[C@@H](SCC1(CC(=O)O)CC1)c1cccc(/C=C/c2ccc3ccc(Cl)cc3n2)c1", "Potency": "inactive"}, {"smiles": "O=C(O)c1cccc(O)c1", "Potency": "inactive"}, {"smiles": "Cc1ccc(S(=O)(=O)NC2CCCCC2)cc1", "Potency": "inactive"}, {"smiles": "CNC(=O)N(c1ccccc1)c1ccccc1", "Potency": "inactive"}, {"smiles": "CCCOc1ccc(S(=O)(=O)N2CCN(CC)CC2)cc1-c1nc2c(CC)n(Cc3ccccn3)nc2c(=O)[nH]1", "Potency": "inactive"}, {"smiles": "c1cnc2c(n1)CCCC2", "Potency": "inactive"}, {"smiles": "CN(C)CCOC1=Cc2ccccc2Sc2ccc(Cl)cc21", "Potency": "inactive"}, {"smiles": "CCCOCCOCCO", "Potency": "inactive"}, {"smiles": "CCC(C)(C)C1CCC(O)CC1", "note": "(stereo not given)", "Potency": "inactive"}, {"smiles": "CCn1nc(C)c2c1C(=O)NCC(c1ccc(O)cc1)=N2", "Potency": "inactive"}, {"smiles": "C[N+]1(C)CCC(=C(c2ccccc2)c2ccccc2)CC1", "Potency": "inactive"}, {"smiles": "Cc1ccc(/C=N/n2c(-c3ccccc3)csc2=S)cc1", "Potency": "inactive"}, {"smiles": "CNCCCC1c2ccccc2C=Cc2ccccc21", "Potency": "inactive"}, {"smiles": "Cc1ccc(S)cc1", "Potency": "inactive"}, {"smiles": "C=CC(=O)NCOCC(C)C", "Potency": "inactive"}, {"smiles": "CCCCCCCCSCCO", "Potency": "inactive"}, {"smiles": "COc1ccc(CCC(=O)c2c(O)cc(O[C@@H]3O[C@H](CO)[C@@H](O)[C@H](O)[C@H]3O[C@@H]3O[C@@H](C)[C@H](O)[C@@H](O)[C@H]3O)cc2O)cc1O", "Potency": "inactive"}, {"smiles": "CNC(=S)NC", "Potency": "inactive"}, {"smiles": "COC(=O)[C@@H]1CC2=CC(=O)CC[C@]2(C)[C@@]23O[C@@H]2C[C@@]2(C)[C@@H](CC[C@@]24CCC(=O)O4)[C@H]13", "Potency": "inactive"}, {"smiles": "O=Cc1c(Cl)cccc1Cl", "Potency": "inactive"}, {"smiles": "O=C(O)c1cccnc1C(=O)O", "Potency": "inactive"}]}]}
